Activity calls are given as the source filed them.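 Rule for the calls, unless noted: active = NADPH fluorescence slope more negative than the mean of all samples by about 3 SD, 99.7% confidence; inactive = the rest.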

The nature of assay [1]: inhibitors of TNFa-induced NFkB p65 translocation, primary screen, imaging, HUVEC, MLSMR starter and 10KST1 sets (AID 438;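 active = inhibition above 20% together with a positive visual image hit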;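 note: compound added about 3h40 before a 20 min TNFalpha stimulation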;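 for inhibition: signal is the nuclear over cytoplasmic p65 intensity ratio per well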). Particulars: HUVEC TNFa-induced p65 nuclear translocation; cell count: measured here: nuclei count (cytotoxicity indicator), at 2.08 µM; inhibition: at 2 µM, stronger effect = higher value, 0% TNFa-plus-vehicle, 100% no-TNFa wells.
A short description of assay [2]: reduction of polyQ htt aggregates in cells – imaging, exon1htt(103Q)mCFP cells, high-content imaging, primary screen (AID 483;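 active = visual image review flags a hit and inhibition of aggregation exceeds 20%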;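 note: compound exposure lasted 3 days before fixation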;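 for nuclei count: percent of the per-plate median nuclei count of sample wells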). The settings on record: exon1htt(103Q)mCFP cell line, aggregate imaging, at 2 µM; inhibition of aggregation: stronger effect = higher value; nuclei count: measured here: cell count, toxicity.
A short description of assay [3]: endothelial E-selectin expression blockers – imaging, HUVEC, immunofluorescence, MLSMR starter and 10KST1 sets, primary screen (AID 487;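 active = visually confirmed hit in the image check and inhibition above 20%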;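 for inhibition: signal is fraction of cell area covered by stained E-selectin grains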;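 for nuclei count: 100% = median nuclei count of all wells on the same plate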). Particulars: HUVEC TNFalpha-induced E-selectin immunofluorescence imaging, at 2 µM; inhibition: stronger effect = higher value; nuclei count: measured here: cell number, toxicity.
Assay [4] concerns the target Voltage-gated potassium channel subunit beta-2 (Rattus norvegicus) (UniProt P62483). In words: inhibitors of rat Kvbeta2 reductase activity – biochemical, NADPH fluorescence, primary screen (AID 622;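 active = fluorescence slope higher than the sample average by over 3 SD, cut at about -0.22 in these data, passing the limit was not always enough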;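 note: slope of raw intensity against log time taken from 70 to 1610 s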). Particulars: recombinant KvBeta, 4-cyanobenzaldehyde reduction, at 10 µM, stronger effect = higher value.
Assay [5] has the same target. The assay is described as follows: enhancers of rat Kvbeta2 NADPH turnover – biochemical, NADPH fluorescence, primary screen (AID 623).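 Note: fluorescence intensity change per second fitted from 20 to 320 s.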 Particulars: Recombinant KvBeta, NADPH fluorescence decrease slope, 10 min; at 10 µM; stronger effect = lower value.
The target of assay [6] is Alpha-2C adrenergic receptor (Homo sapiens) (UniProt P18825). The assay is described as follows: compounds altering alpha2C-coupled GIRK flux – cell-based, HEK293 alpha2C/GIRK1/2, thallium flux, primary screen (AID 624;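 active = fluorescence slope after compound addition differing from the mean of all screened samples at 99.7% confidence, in either direction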;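 note: slope of fluorescence ratio to pre-addition baseline per second over 15 to 24 s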). The settings on record: thallium flux BTC fluorescence, at 10 µM, actives lie on both sides.
The nature of assay [7]: blockers of RIG-like receptor reporter activation – cell-based, Sendai virus stimulus, luciferase, 10K MLSCN set, TLR/RLR signaling modifier project, primary screen (AID 602276;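 active = inhibition at or above 50% at 10 µM; inactive = inhibition below 50%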;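 note: firefly luciferase from ISG56 promoter only with Renilla not read in this screen; 0% = Sendai virus plus DMSO and 100% = medium plus DMSO without virus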). The settings on record: HEK293 RL24 IRF3 luciferase reporter, at 10 µM, stronger effect = higher value.
A short description of assay [8]: TLR3 IRF3 reporter activation blockers – cell-based, poly I:C stimulus, luciferase, 10K MLSCN set, primary screen (AID 602277;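 active = inhibition of the reporter signal at or above 50%; inactive = inhibition below 50%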). Particulars: HEK293-TLR3 RL24 IRF3 luciferase reporter, at 10 µM, stronger effect = higher value.

Chain of Alpha-2C adrenergic receptor (Homo sapiens) (P18825 whole entry, looked up): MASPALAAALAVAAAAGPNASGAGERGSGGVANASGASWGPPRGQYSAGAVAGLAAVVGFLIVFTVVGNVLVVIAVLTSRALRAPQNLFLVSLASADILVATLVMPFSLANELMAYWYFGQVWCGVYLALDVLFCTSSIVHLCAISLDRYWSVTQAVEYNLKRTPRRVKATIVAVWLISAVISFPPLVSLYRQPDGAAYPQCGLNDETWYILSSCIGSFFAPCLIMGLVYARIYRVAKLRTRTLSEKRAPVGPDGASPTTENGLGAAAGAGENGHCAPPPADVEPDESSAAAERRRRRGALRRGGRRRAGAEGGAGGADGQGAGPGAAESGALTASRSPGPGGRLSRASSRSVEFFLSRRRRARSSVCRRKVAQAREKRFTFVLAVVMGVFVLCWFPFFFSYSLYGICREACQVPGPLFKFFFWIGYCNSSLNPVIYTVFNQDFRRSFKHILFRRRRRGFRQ
Chain of Voltage-gated potassium channel subunit beta-2 (Rattus norvegicus) (P62483 whole entry, looked up): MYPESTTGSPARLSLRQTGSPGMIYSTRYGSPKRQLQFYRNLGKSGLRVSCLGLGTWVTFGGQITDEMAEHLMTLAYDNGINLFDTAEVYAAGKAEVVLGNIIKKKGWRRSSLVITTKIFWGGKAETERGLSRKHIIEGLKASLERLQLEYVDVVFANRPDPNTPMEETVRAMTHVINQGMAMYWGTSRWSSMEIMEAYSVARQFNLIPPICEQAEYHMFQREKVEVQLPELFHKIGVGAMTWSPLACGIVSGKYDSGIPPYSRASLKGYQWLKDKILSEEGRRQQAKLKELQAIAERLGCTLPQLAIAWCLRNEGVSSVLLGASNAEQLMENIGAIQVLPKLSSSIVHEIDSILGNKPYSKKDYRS

In the case of `CCC(C)NC(=O)CC1Oc2ccc(C)cc2NC1=O` (centres undefined), the cell count in assay [1] stood at 585. In addition, the inhibition was -2% (inactive) in assay [1], -116% (inactive) in assay [3], 2.24% (inactive) in assay [7] and 22.9% (inactive) in assay [8]. In assay [2], the inhibition of aggregation is 9.7% (inactive). The nuclei count turned out to be 100% in assay [2] and 126% in assay [3]. The fluorescence slope in assay [4] is -0.56 (inactive). Further, the NADPH fluorescence slope in assay [5] was -1.5e-05 (inactive). Also, the slope in assay [6] was 0.00629 (inactive).
Turning to `CC(=O)Nc1ccc(S(=O)(=O)N2CCC(NC(C)=O)(c3cccc(F)c3)CC2)cc1`, in assay [1], the cell count is 682. Besides, the inhibition in assay [1] is -5.8% (inactive); in assay [3] it was -10.1% (inactive); in assay [7] it was 8.44% (inactive); in assay [8] it was 28.9% (inactive). Also, the inhibition of aggregation in assay [2] is -25.6% (inactive). Besides, the figures for the nuclei count in assay [2] and in assay [3] were 130% and 109%, respectively. In addition, the fluorescence slope in assay [4] is -0.494 (inactive). The NADPH fluorescence slope in assay [5] is -4.3e-05 (inactive). Also, the slope in assay [6] is 0.0062 (inactive).
As to `CC(C)c1ncc(C(O)c2cccc3ccccc23)n1C` (centres undefined), the cell count in assay [1] was 640. The inhibition is -10.5% (inactive) in assay [1], -10.8% (inactive) in assay [3], -12.7% (inactive) in assay [7] and -7.56% (inactive) in assay [8]. In assay [2], the inhibition of aggregation was 11.4% (inactive). Moreover, the values for the nuclei count in assay [2] and in assay [3] were 75.8% and 123%, respectively. Besides, the fluorescence slope in assay [4] was -0.494 (inactive). Also, in assay [5], the NADPH fluorescence slope is -6.2e-05 (inactive). Further, in assay [6], the slope was 0.00406 (inactive).
Take `Cc1c(C#N)sc2nc(-c3ccccc3)nc(N3CCCC3)c12`: the cell count in assay [1] was 388. Moreover, the inhibition in assay [1] was -8.7% (inactive); in assay [3], -50% (inactive); in assay [7] it was 16.9% (inactive); in assay [8], 26% (inactive). Further, the inhibition of aggregation in assay [2] was -28.2% (inactive). Moreover, the results for the nuclei count in assay [2] and in assay [3] were 99.9% and 130%, respectively. Further, the fluorescence slope in assay [4] was -0.236 (inactive). In assay [5], the NADPH fluorescence slope was -1.1e-05 (inactive). The slope in assay [6] was 0.011 (active).
Regarding `COc1ccc(-c2nc(C#N)c(N3CCN(c4ccccc4)CC3)o2)cc1`, the cell count in assay [1] is 841. Besides, the inhibition in assay [1] is 1.4% (inactive); in assay [3] it was -64.6% (inactive); in assay [7] it was 5.66% (inactive); in assay [8], 24.4% (inactive). Also, the inhibition of aggregation in assay [2] was -19.5% (inactive). Besides, the results for the nuclei count in assay [2] and in assay [3] were 96.2% and 118%, respectively. Besides, the fluorescence slope in assay [4] is -0.577 (inactive). For the same compound, in assay [5], the NADPH fluorescence slope is 1.4e-05 (inactive). The slope in assay [6] was 0.00659 (inactive).
As for `CCc1nnc(SCC(=O)NC2CCCCC2)nc1CC`, in assay [1], the cell count came to 774. For the same compound, the inhibition in assay [1] is -14.3% (inactive); in assay [3] it was -62.4% (inactive); in assay [7], -5.14% (inactive); in assay [8], 5.98% (inactive). The inhibition of aggregation in assay [2] was 11.4% (inactive). The nuclei count in assay [2] turned out to be 105%; in assay [3] it was 103%. Besides, in assay [4], the fluorescence slope was -0.536 (inactive). Moreover, in assay [5], the NADPH fluorescence slope is 2e-06 (inactive). The slope in assay [6] was 0.00672 (inactive).
Regarding `Cc1ccc2nsnc2c1S(=O)(=O)N(Cc1cc2cccc(C)c2[nH]c1=O)CC1CCCO1` (centres undefined), the cell count in assay [1] was determined as 641. Moreover, the inhibition in assay [1] is 2.6% (inactive); in assay [3], 42.1% (inactive); in assay [7], 32.9% (inactive); in assay [8] it was 18.9% (inactive). Besides, the inhibition of aggregation in assay [2] was 6.3% (inactive). Moreover, the values for the nuclei count in assay [2] and in assay [3] were 108% and 92.6%, respectively. Besides, in assay [4], the fluorescence slope is -0.578 (inactive). The NADPH fluorescence slope in assay [5] is -6.5e-05 (inactive). Besides, in assay [6], the slope was 0.00367 (inactive).
For the compound `CCOC(=O)C1=C(C)N=C2SCCC(=O)N2C1c1cc(Br)ccc1OC` (centres undefined), the cell count in assay [1] turned out to be 466. In addition, the inhibition in assay [1] was 2.7% (inactive); in assay [3] it was -16% (inactive); in assay [7], 17.2% (inactive); in assay [8], 20.9% (inactive). For the same compound, the inhibition of aggregation in assay [2] is -4.8% (inactive). Further, the results for the nuclei count in assay [2] and in assay [3] were 108% and 85%, respectively. Also, the fluorescence slope in assay [4] is -0.499 (inactive). Also, the NADPH fluorescence slope in assay [5] is 7.4e-06 (inactive). In addition, the slope in assay [6] is 0.00736 (inactive).
As to `Cn1c(=O)c2c(nc(CN3CCN(Cc4ccccc4)CC3)n2Cc2cccc(Cl)c2)n(C)c1=O`, the cell count in assay [1] was found to be 488. In addition, the inhibition in assay [1] was -13.1% (inactive); in assay [3], 10.1% (inactive); in assay [7] it was 15.9% (inactive); in assay [8], 48.7% (inactive). Besides, the inhibition of aggregation in assay [2] was 6.5% (inactive). The nuclei count was 100% in assay [2] and 98% in assay [3]. Moreover, the fluorescence slope in assay [4] was -0.562 (inactive). Besides, in assay [5], the NADPH fluorescence slope was -5.1e-05 (inactive). For the same compound, the slope in assay [6] was 0.00606 (inactive).
On to `COc1cccc(CNc2nc3nc(C)c(Cl)c(C)n3n2)c1`, for which the cell count in assay [1] was determined as 343. Moreover, the inhibition in assay [1] is 2.8% (inactive); in assay [3] it was 50.1% (inactive); in assay [7], -16.5% (inactive); in assay [8] it was 98.2% (active). In assay [2], the inhibition of aggregation is -5% (inactive). The nuclei count in assay [2] was 86.4%; in assay [3] it was 83.7%. In addition, the fluorescence slope in assay [4] was -0.375 (inactive). In addition, the NADPH fluorescence slope in assay [5] was 2.9e-05 (inactive). The slope in assay [6] was 0.00679 (inactive).
For the compound `CC(=O)Nn1c(C)nnc1-n1nc(C)cc1C`, the cell count in assay [1] worked out at 594. For the same compound, the inhibition is -9.2% (inactive) in assay [1], -52.4% (inactive) in assay [3], 5.42% (inactive) in assay [7] and 18.4% (inactive) in assay [8]. For the same compound, the inhibition of aggregation in assay [2] is 11.6% (inactive). The nuclei count in assay [2] is 94.1%; in assay [3], 117%. Moreover, the fluorescence slope in assay [4] was -0.474 (inactive). For the same compound, the NADPH fluorescence slope in assay [5] was -9.2e-05 (inactive). Moreover, the slope in assay [6] is 0.00573 (inactive).
On to `COc1ccccc1OCC(=O)N1CCN(c2ccccc2OC)CC1`, for which the cell count in assay [1] came to 471. Further, the inhibition in assay [1] is 3% (inactive); in assay [3] it was 35.1% (inactive); in assay [7], -19.3% (inactive); in assay [8], -1.87% (inactive). Moreover, the inhibition of aggregation in assay [2] is 5.3% (inactive). The nuclei count in assay [2] was 108%; in assay [3] it was 107%. Besides, the fluorescence slope in assay [4] is -0.6 (inactive). In addition, the NADPH fluorescence slope in assay [5] was -1.5e-05 (inactive). Further, the slope in assay [6] was 0.00684 (inactive).
Regarding `CC(=O)c1c(C)[nH]c(C(=O)Nc2c(C)n(C)n(-c3ccccc3)c2=O)c1C`, the cell count in assay [1] is 418. In addition, the inhibition in assay [1] was 2% (inactive); in assay [3], -137% (inactive); in assay [7] it was 17.1% (inactive); in assay [8], 21.5% (inactive). For the same compound, the inhibition of aggregation in assay [2] is -7.3% (inactive). The nuclei count in assay [2] is 112%; in assay [3], 111%. The fluorescence slope in assay [4] is -0.493 (inactive). Further, the NADPH fluorescence slope in assay [5] is -2.7e-05 (inactive). Also, the slope in assay [6] was 0.00389 (inactive).
With `O=S(=O)(Nc1nc2ccccc2nc1NCc1ccco1)c1cccs1`, in assay [1], the cell count was 448. The inhibition in assay [1] is -6.2% (inactive); in assay [3] it was -73.9% (inactive); in assay [7], 14.7% (inactive); in assay [8], 14.6% (inactive). The inhibition of aggregation in assay [2] was -18.2% (inactive). Moreover, the values for the nuclei count in assay [2] and in assay [3] were 105% and 120%, respectively. The fluorescence slope in assay [4] was -0.298 (inactive). Also, the NADPH fluorescence slope in assay [5] is -6.8e-05 (inactive). In addition, in assay [6], the slope is 0.00495 (inactive).

These data come from PubChem BioAssay.
